Source: PubChem BioAssay
GPR151 ag: activators of human GPR151 | Q8TDV0 | PathHunter beta-arrestin GPR151 cells, luminescence | activation, % at 11.2 µM | 650,000 compounds, 1% hits | AID 1508602; in the data active = activation above about 4.9%;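 note: 0% = median of compound wells and 100% = cells with positive control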
MITF inh: human MITF inhibition, primary screen. AlphaScreen MITF homodimerization, bead proximity signal. 650,000 compounds, 0.91% hits. inhibition, % at 2.6 µM; in the data active = inhibition above about 50%;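 note: 0% = vehicle wells with protein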
TEAD-YAP inh: TEAD-YAP interaction inhibition; HEK-TIYL cells, TEAD-Gal4/YAP UAS-luciferase luminescence; inhibition, % at 9.12 µM; 640,000 compounds, 1.4% hits; in the data active = inhibition above about 32%;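 note: 0% = median of test compound wells and 100% = reference inhibitor wells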
FBW7 act: human FBW7 E3 ligase activation, primary screen; Q969H0; AlphaScreen FBW7–phospho-cyclin E peptide binding, activator screen; normalized activity (activation), % at 26.1 µM; 650,000 compounds, 0.13% hits; in the data active = normalized activity above about 1.9%;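 note: purified mutant Fbw7 with reduced substrate affinity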
GPR151 confirm: confirmation of human GPR151 activators. activation, % at 11.2 µM. GPR151 PathHunter beta-arrestin cells, luminescence, 90 min; % of EA-reagent control over plate median. 6,700 tested, under 10 active. shares compounds with GPR151 ag;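 active = mean percent activation across replicates above the confirmation screen cutoff of 4.91%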
GPR119 ag: activates human GPR119 in a GPR151 counter-screen; shares compounds with GPR151 ag; GPR119 PathHunter beta-arrestin cells, luminescence, 90 min; 0 = compound-well median, 100 = enzyme-acceptor control; activation, % at 11.2 µM; 6,700 compounds, 0.3% hits; AID 1508611;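 active = mean percent activation in the counterscreen above 29.09%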;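 note: counterscreen on off-target GPR119 to flag nonselective hits from the GPR151 activator screen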
* = called active by the depositor; · = no result shown; ! = a repeat was not active. Sampled rows, rich in hits. Any-hit rate of the full collection: about 3.5%.

SMILES	GPR151 ag	MITF inh	TEAD-YAP inh	FBW7 act	GPR151 confirm	GPR119 ag
c1cncc(CNc2nc(NCCN3CCOCC3)nc3c2ncn3C2CCCCC2)c1	1	-2	-7	0	·	·
CCC1CCCCN1S(=O)(=O)c1cc(OC)c(Cl)cc1OC (centres undefined)	5.6*	3	-2	0	0	7
O=C(Nc1ccc(-c2cn[nH]c2)cc1)N[C@H](Cc1ccccc1)C(=O)O	-1	35	5	0	·	·
c1ccc(-c2nc(NCc3cccnc3)c3ncn(-c4ccccc4)c3n2)cc1	-1	2	17	0	·	·
O=C(CNC(=O)C1CCCCC1)NNC(=O)c1ccccc1Br	5.8*	7	1	0	-1	1
COCCOC(=O)c1[nH]c2c(c1C)C(=O)CC(c1ccc(OC)c(OC)c1)C2 (centres undefined)	0	8	27	0	·	·
CCC(C)(C)n1nnnc1CN(Cc1cc2cc(C)ccc2[nH]c1=O)CC1CCCO1 (centres undefined)	0	8	5	0	·	·
CCOC(=O)c1ccc(NC(=O)C(=O)NCc2ccco2)cc1	0	2	9	0	·	·
Cc1cc(NC2CC2)nc(Nc2ccc(-n3ccnc3)cc2)n1	5.3*	-9	-12	0	-1	-11
C=CCNC(=O)c1cc(I)ccc1NC(=O)c1cccnc1	5.7*	3	3	0	-1	-9
Cc1ccc(NC(=O)c2cc(S(=O)(=O)N3CCCCC3)ccc2F)cc1Cl	0	7	-9	1	·	·
Cc1ccc(NC(=O)CSc2nnc(NC(=O)CC(C)C)s2)cc1	-2	9	5	0	·	·
Fc1cccc(-c2nn3c(C4COc5ccccc5O4)nnc3s2)c1 (centres undefined)	0	-6	3	0	·	·
CC(=O)Oc1ccc2c(=O)c(Oc3ccccc3)c(C(F)(F)F)oc2c1	0	-1	-10	1	·	·
COc1ccc(C(=O)Oc2coc(CSc3nnc(NC(C)=O)s3)cc2=O)cc1	13*	-8	-3	0	1	6
O=C(CSCCc1ccccn1)Nc1ccc(I)cc1	5.7*	-14	-25	0	0	4
CCC(C#CCN1CCCCC1)(CC)OCCC#N	0	6	2	0	·	·
CC(=O)Nc1ccc(NC(=O)c2ccc3nc(-c4ccc(C(=O)NC5CC5)cc4)sc3c2)cc1	11*	2	10	0	0	3
Cc1cc(C)nc(N2CC(=O)N(C)C2=N)n1	5.5*	-8	-1	0	0	4
CC(C)(C)C1CCC(OC(=O)CCC(=O)N2CCCCC2)CC1 (centres undefined)	11*	-9	-44	0	0	4
COc1ccccc1CNC(=O)COc1cccc2ccccc12	5.6*	23	-14	0	1	3
CCCc1ccc(-c2ccc(C(=O)Nc3ccc(C)cc3)cc2)nc1	7.1*	13	-3	0	0	-10
O=C(COc1ccccc1F)Nc1cc(-c2ccccc2)nn1CCO	0	-3	-10	0	·	·
O=C1NCN(c2ccccc2)C12CCN(CCCC(c1ccc(F)cc1)c1ccc(F)cc1)CC2	7.2*!	19	4	0	-1	-12
CCOC(=O)c1cnc2c(ccc3ccccc32)c1NCc1ccco1	5.8*	-1	-6	1	1	6
SMILES	GPR151 ag	MITF inh	TEAD-YAP inh	FBW7 act	GPR151 confirm	GPR119 ag
CC(=O)Nc1ccc(Nc2nc(-c3c(C)nc4ncccn34)cs2)cc1	0	3	-12	0	·	·
CC(C)Cc1cc(C(=O)NC(C)C)no1	1	2	-10	0	·	·
O=C(c1ccc(S(=O)(=O)N2CCOCC2)cc1)N(Cc1ccccn1)c1nc2ccccc2s1	1	2	-7	0	·	·
CCN1CCN(c2ncnc3c(-c4ccc(OC)cc4)nsc23)CC1	-1	12	-55	0	·	·
CC(=O)NCCNC(=O)c1ccc(-c2ccccc2)nc1NCCc1ccccn1	5.1*	-10	12	0	0	-3
Cc1nc2cc(C(=O)N3CCCC(N4CCOCC4)C3)ccc2n1-c1ccccc1 (centres undefined)	11*	-10	-5	0	0	-6
